The source of these data is PubChem BioAssay AID1540 (National Center for Advancing Translational Sciences (NCATS), 2009).

Where “and” joins values, the source holds several entries; their conditions need not be identical. Equal entries are not always repeated. Records with an inconclusive call do not appear. The source holds several records for some structures; these can differ, active in one and inactive in another. Calls of active or inactive are those of the source. Calls follow the shape of the dose curve; as a rule, active = well fitted activation curve with a large enough effect; inconclusive = small, poorly fitted or top-dose-only effect, or effect the other way; inactive = flat fitted curve, though single readings scatter.

Sequence of Pyruvate kinase PKM (Homo sapiens) (P14618 whole entry, looked up, canonical isoform): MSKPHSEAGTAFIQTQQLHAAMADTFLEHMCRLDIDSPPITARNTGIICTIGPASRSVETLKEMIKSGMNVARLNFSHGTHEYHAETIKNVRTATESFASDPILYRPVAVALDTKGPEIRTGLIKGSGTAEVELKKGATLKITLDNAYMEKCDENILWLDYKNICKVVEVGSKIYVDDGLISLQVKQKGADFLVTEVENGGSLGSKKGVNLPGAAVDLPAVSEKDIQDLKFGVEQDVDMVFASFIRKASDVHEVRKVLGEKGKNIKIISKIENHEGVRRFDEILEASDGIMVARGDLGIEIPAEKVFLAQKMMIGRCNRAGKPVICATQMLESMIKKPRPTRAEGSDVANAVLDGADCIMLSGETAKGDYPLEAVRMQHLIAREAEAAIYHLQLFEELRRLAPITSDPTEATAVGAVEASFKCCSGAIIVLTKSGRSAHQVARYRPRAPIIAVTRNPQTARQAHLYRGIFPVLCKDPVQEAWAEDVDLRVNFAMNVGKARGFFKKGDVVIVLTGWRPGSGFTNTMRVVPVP

The target of this experiment is Pyruvate kinase PKM (Homo sapiens) (UniProt P14618). Put plainly: Secondary assay for Activators of Human Pyruvate Kinase M2 isoform. The settings on record: purified hPK-M2, LDH-coupled NADH fluorescence kinetic; series mostly up to 57.5 µM. From the text:
Confirmatory assay NIH Chemical Genomics Center [NCGC] Matthew G. Vander Heiden, M.D., Ph.D. [Harvard Medical School, 77 Avenue Louis Pasteur, Boston, MA 02115] NCGC Assay Overview: Human pyruvate kinase muscle 2 (hPK-M2)enzyme was supplied as a highly purified (>95% pure) preparation from Harvard Medical School and a secondary assay was used to evaluate compounds. This assay couples the formation of pyruvate from hPK-M2 using lactate dehydrogenase (LDH) and NADH. The depletion of NADH is followed in a fluorescent-based kinetic assay that follows the formation of pyruvate to lactate, as catalyzed LDH (described by Hannaert et al., 2002)1 Pyruvate kinase substrates, PEP and ADP, were present in the assay at 0.1 mM and 4 mM respectively. In this kinetic assay initial rates were determined by following the fluorescence of NADH depletion.
NCGC Assay Protocol Summary: Three uL of substrate mix (final concentration, 50 mM Tris-Cl pH 8.0, 200 mM KCl, 15 mM MgCl2, 0.1 mM PEP, 4.0 mM ADP, and 0.2 mM NADH) was dispensed into black-solid 1536 well plates. 23 nL of compounds were delivered by a pin tool and 1 uL of enzyme mix (final concentrations, 10 nM hPK-M2 and 1 uM of LDH) was added. Plates were immediately placed in ViewLux (Perkin Elmer) and NADH fluorescence was determined at 30 second exposure intervals for between 3 and 6 minutes. Data were normalized to the uninhibited and EC100 activation using known activators such as fructose-bis-phosphate.
Take `Nc1cccc(S(=O)(=O)N2CCN(S(=O)(=O)c3ccc4c(c3)OCCO4)CC2)c1`: the Potency is 146 nM (active).
The result for `O=C(O)c1cc(F)c(S(=O)(=O)N2CCN(S(=O)(=O)c3ccc4c(c3)OCCO4)CC2)cc1F` reads 31600 nM (active); that for `COc1cc(F)c(S(=O)(=O)N2CCCN(S(=O)(=O)c3cccc(N)c3)CC2)c(F)c1`, 146 nM (active) and 1.16 µM (active); that for `C[C@H]1CN(S(=O)(=O)c2c(F)cccc2F)CCN1S(=O)(=O)c1ccc2c(c1)OCCO2`, 5010 nM (active).
The result for `Cn1c2cc(B(O)O)sc2c2cnn(Cc3ccccc3F)c(=O)c21` reads 15800 nM (active); that for `Cc1cc2c(s1)c1cnn(Cc3ccc(C)c(F)c3F)c(=O)c1n2C`, 141 nM (active); that for `Cc1cc2c(s1)c1cnn(Cc3cccc(Cn4ncc5c6sc(C)cc6n(C)c5c4=O)c3F)c(=O)c1n2C`, 35500 nM (active).
The result for `Cn1ccc2cc(S(=O)(=O)N3CCN(S(=O)(=O)c4c(F)cccc4F)CC3)ccc21` reads 1410 nM (active).
Take `Cc1ccc(Cn2ncc3c4sc(C)cc4n(C)c3c2=O)cc1`: the Potency was 1260 nM (active).
In the case of `Cn1c2cc(C#N)sc2c2cnn(Cc3ccccc3F)c(=O)c21` it was 355 nM (active).
With `Nc1cc(S(=O)(=O)N2CCN(S(=O)(=O)c3ccc4c(c3)OCCO4)CC2)ccn1`, the Potency result is “inactive”.
On to `CCNc1cccc(S(=O)(=O)N2CCN(S(=O)(=O)c3ccc4c(c3)OCCO4)CC2)c1`, for which the Potency entry is “inactive”.
As to `O=S(=O)(c1ccc2c(c1)OCCO2)N1CCN(S(=O)(=O)c2c(F)ccc(O)c2F)CC1`, the Potency was 355 nM (active).
In the case of `COc1ccc(S(=O)(=O)N2CCN(S(=O)(=O)c3c(F)cccc3F)CC2)cc1` it was “inactive and 141 nM (active)”.
The result for `COC/C=C/c1cc(F)c(S(=O)(=O)N2CCN(S(=O)(=O)c3ccc4c(c3)OCCO4)CC2)cc1F` reads 17800 nM (active); that for `CN1CCOc2ccc(S(=O)(=O)N3CCN(S(=O)(=O)c4c(F)cccc4F)CC3)cc21`, 3.55 µM (active) and 708 nM (active); that for `Cn1c2cc(C#N)sc2c2cnn(Cc3ccc(F)cc3)c(=O)c21`, 282 nM (active).
Regarding `Cc1cc2c(s1)c1cnn(Cc3c(F)c(F)cc(F)c3F)c(=O)c1n2C`, the Potency was 398 nM (active).
The result for `Cn1c2cc(Br)sc2c2cnn(Cc3ccc(F)cc3F)c(=O)c21` reads 708 nM (active).
The result for `Nc1ccc(S(=O)(=O)N2CCCN(S(=O)(=O)c3ccc4c(c3)OCCO4)CC2)cc1` reads 366 nM (active); that for `COc1cccc(S(=O)(=O)N2CCN(S(=O)(=O)c3ccc4c(c3)OCCO4)CC2)c1`, 562 nM (active); that for `O=S(=O)(c1ccc2c(c1)OCCO2)N1CCCN(S(=O)(=O)c2c(F)cccc2F)CC1`, 891 nM (active).
In the case of `COc1ccc(S(=O)(=O)N2CCN(S(=O)(=O)c3ccc(OC)cc3)CC2)cc1` it was 398 nM (active) and 282 nM (active).
For the compound `Cc1cc2c(s1)c1cnn(Cc3ccc(F)cc3)c(=O)c1n2C`, the Potency is 251 nM (active).
In the case of `Cc1cc2c(s1)c1cnn(Cc3cccc(F)c3F)c(=O)c1n2C` it was 501 nM (active).
Regarding `CCCc1cc(F)c(S(=O)(=O)N2CCN(S(=O)(=O)c3ccc4c(c3)OCCO4)CC2)cc1F`, the Potency is 8910 nM (active).
In the case of `O=C(N1CCc2ccc(S(=O)(=O)N3CCN(S(=O)(=O)c4ccc5c(c4)OCCO5)CC3)cc2C1)C(F)(F)F` it was 1120 nM (active).
The result for `COc1cccc(Cn2ncc3c4sc(S(C)=O)cc4n(C)c3c2=O)c1` (stereo not given) reads 146 nM (active).
The result for `Cc1cc2c(s1)c1cnn(Cc3cccc(Cl)c3)c(=O)c1n2C` reads 355 nM (active); that for `COc1cc(F)c(S(=O)(=O)N2CCN(S(=O)(=O)c3cccc(N)c3)CC2)c(F)c1`, 73 nM (active); that for `Cn1c2cc(B(O)O)sc2c2cnn(Cc3c(F)cccc3Cl)c(=O)c21`, 6310 nM (active).
As to `Nc1cccc(S(=O)(=O)N2CCN(S(=O)(=O)c3c(F)cccc3F)CC2)c1`, the Potency is 206 nM (active).
In the case of `COc1ccc(Cn2ncc3c4sc(C)cc4n(C)c3c2=O)cc1` it was 199 nM (active).
As for `Cc1cc2c(s1)c1cnn(Cc3cc(C(F)(F)F)cc(Cl)c3F)c(=O)c1n2C`, the Potency is 562 nM (active).
In the case of `Cn1c2cc([N+](=O)[O-])sc2c2cnn(Cc3ccccc3F)c(=O)c21` it was 251 nM (active); in that of `CN(C)c1cccc(S(=O)(=O)N2CCN(S(=O)(=O)c3ccc4c(c3)OCCO4)CC2)c1`, “inactive”; in that of `Cc1cc2c(s1)c1cnn(Cc3ccccc3Cl)c(=O)c1n2C`, 562 nM (active).
With `C=Cc1cc2c(s1)c1cnn(Cc3ccccc3F)c(=O)c1n2C`, the Potency was 562 nM (active).
In the case of `Cn1c2cc(C=O)sc2c2cnn(Cc3ccccc3F)c(=O)c21` it was 282 nM (active); in that of `Cn1c2cc(C(=O)O)sc2c2cnn(Cc3ccccc3F)c(=O)c21`, 8910 nM (active).
